Results reported in PubChem BioAssay (NCI).
Compounds without any hit were thinned out: in the full panel of roughly 83,000, 20% have a hit.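 Compound tested at a single concentration for 48 hours in 96-well plates; a percent growth value below 10 was scored as active.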 A number with no mark means an inactive call. Active and inactive are the calls of the source.

Tested on: HL-60(TB) leukemia
Assay: NCI-60 one-dose screen, 48 h (100 = growth as untreated, 0 = no growth, -100 = all killed)
Details: 10 µM unless noted

SMILES | growth
CCC1(CC)NC(=O)c2c(c3ccc(Cl)c(Cl)c3n2C)C1C#N (centres undefined) | 91.3%
CC1Cc2c(ncn3c(-c4ccc(F)cc4)nnc23)N(C)c2ccccc21 (centres undefined) | 91.2%
Cn1c(=O)c2nc(SCc3ccccc3)n(C)c2n(C)c1=O | 92.3%
Cn1ccc(=O)c(S(N)(=O)=O)c1 | 96.4%
C=CC1=C(C)C2=NC1=CC1=NC(=CC3=C(C)C4=C(O)C(C(=O)O)C(=C5NC(=C2)C(C)C5CCC(=O)O)C4=N3)C(CC)=C1C (centres undefined) | 89.4%
OCCn1cc(-c2nc(-c3c[nH]c4ncccc34)cs2)c2ccccc21 | 79.1%
COc1ccc(-c2cc(-c3cc(OC)c(OC)c(OC)c3)nc(N3CCOCC3)c2C#N)cc1 | 51.4%
COc1c(O)c(O)cc2c3c(oc12)CC(c1ccc2c(c1)OCO2)CC3=O (centres undefined) | 61.1%
COc1ccc(NC(=O)c2sc3nc(C)c(C(O)c4ccc(OC)cc4)cc3c2N)cc1 (centres undefined) | -59.5% (active)
C=CC[C@]1(O)CC[C@H]2[C@@H]3CCc4cc(O)ccc4[C@H]3CC[C@@]21C | 75.1%
COc1ccc(C(O)c2cc3c(N)c(C(=O)Nc4cccc(Br)c4C)sc3nc2C)cc1 (centres undefined) | -41% (active)
CC1(C)CC[C@]2(C(=O)Nc3ccccn3)CC[C@]3(C)C(=CC[C@@H]4[C@@]5(C)C/C(=C/c6cccnc6)C(=O)C(C)(C)[C@@H]5CC[C@]43C)[C@H]2C1 | 1.84% (active)
N#CSCc1c(Cl)cccc1Cl | 88.9%
O=C(/C=C/c1ccc(B(O)O)cc1)/C=C/c1ccc(B(O)O)cc1 | 21.7%
